Drawing on article PMC11006913, this text covers binding signal for 9 sequences.

What all share (assay): PBM; 200 nM protein, PBS
Common to all, as to details: dsDNA, one strand shown

For one assay, the target named is SHOX (Homo sapiens, UniProt O15266 103-189, R173C).
The target in assay [1] is T1, SIX6 (Homo sapiens, UniProt O95475 114-200, L167I).
T1 sequence: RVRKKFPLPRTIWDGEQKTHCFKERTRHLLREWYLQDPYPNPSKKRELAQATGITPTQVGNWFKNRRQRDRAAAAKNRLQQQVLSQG

Assay [2] concerns the target T2, SIX6 (Homo sapiens, UniProt O95475 114-200, L143V).
T2 sequence: T1 sequence with L30V, I54L

Assay [3] has as its target T3, SIX6 (Homo sapiens, UniProt O95475 114-200, T165P).
T3 sequence: T1 sequence with T52P, I54L

Assay [4] concerns the target T4, SIX6 (Homo sapiens, UniProt O95475 114-200, L167M).
T4 sequence: T1 sequence with I54M

The target in assay [5] is T5, SIX6 (Homo sapiens, UniProt O95475 114-200, L143M).
T5 sequence: T1 sequence with L30M, I54L

Assay [6] concerns the target T6, SIX6 (Homo sapiens, UniProt O95475 114-200, L143I).
T6 sequence: T1 sequence with L30I, I54L

For assay [7], the target named is T7, SIX6 (Homo sapiens, UniProt O95475 114-200, T165G).
T7 sequence: T1 sequence with T52G, I54L

Assay [8] has as its target T8, SIX6 (Homo sapiens, UniProt O95475 114-200, T139Q).
T8 sequence: T1 sequence with T26Q, I54L

For assay [9], the target named is T9, SIX6 (Homo sapiens, UniProt O95475 114-200, L167V).
T9 sequence: T1 sequence with I54V

Assay [10] has as its target T10, SIX6 (Homo sapiens, UniProt O95475 114-200, T165I).
T10 sequence: T1 sequence with T52I, I54L

For assay [11], the target named is HESX1 (Homo sapiens, UniProt Q9UBX0 95-180, F115L).
Assay [12] deals with T11, NKX2-6 (Homo sapiens, UniProt A6NCS4 118-204).
T11 sequence: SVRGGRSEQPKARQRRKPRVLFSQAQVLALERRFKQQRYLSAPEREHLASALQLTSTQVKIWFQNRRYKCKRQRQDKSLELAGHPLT

For assay [13], the target named is HESX1 (Homo sapiens, UniProt Q9UBX0 95-180, R109Q).
Assay [14] addresses T12, NKX2-6 (Homo sapiens, UniProt A6NCS4 118-204, F151L).
T12 sequence: T11 sequence with F34L

Substitutions are numbered along the chain they refer to.

Chain of HESX1 (Homo sapiens, UniProt Q9UBX0 95-180, F115L) (Q9UBX0 95-180 F115L): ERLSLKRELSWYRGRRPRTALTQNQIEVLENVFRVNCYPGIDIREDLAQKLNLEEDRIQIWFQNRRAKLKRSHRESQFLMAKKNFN
Chain of HESX1 (Homo sapiens, UniProt Q9UBX0 95-180, R109Q) (Q9UBX0 95-180 R109Q): as the sequence (Q9UBX0 95-180 F115L) above, with R15Q, L21F counted along it
Chain of SHOX (O15266 103-189 R173C): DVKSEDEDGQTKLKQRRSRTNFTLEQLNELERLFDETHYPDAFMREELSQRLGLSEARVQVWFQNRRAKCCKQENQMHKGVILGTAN

Regarding ACTCATTA, the binding signal in the assay with SHOX was 9.29 upbm affinity estimate (log intensity, higher = more binding, comparable within an allelic series).

As for GCGCAGCC, the binding signal with SIX6 [1] was 8.75 upbm affinity estimate (log intensity, higher = more binding, comparable within an allelic series); with SIX6 [2], 8.82 upbm affinity estimate (log intensity, higher = more binding, comparable within an allelic series); with SIX6 [3] it was 8.87 upbm affinity estimate (log intensity, higher = more binding, comparable within an allelic series); in the assay with SIX6 [4], 8.77 upbm affinity estimate (log intensity, higher = more binding, comparable within an allelic series); with SIX6 [5] it was 8.72 upbm affinity estimate (log intensity, higher = more binding, comparable within an allelic series); in the assay with SIX6 [6], 8.74 upbm affinity estimate (log intensity, higher = more binding, comparable within an allelic series). Besides, the binding signal was 8.7 upbm affinity estimate (log intensity, higher = more binding, comparable within an allelic series) with SIX6 [7]; 8.82 upbm affinity estimate (log intensity, higher = more binding, comparable within an allelic series) with SIX6 [8]; 8.72 upbm affinity estimate (log intensity, higher = more binding, comparable within an allelic series) with SIX6 [9]; 8.7 upbm affinity estimate (log intensity, higher = more binding, comparable within an allelic series) with SIX6 [10].

For GGCCCCCC, the binding signal with SIX6 [1] is 8.65 upbm affinity estimate (log intensity, higher = more binding, comparable within an allelic series); in the assay with SIX6 [2], 8.57 upbm affinity estimate (log intensity, higher = more binding, comparable within an allelic series); with SIX6 [3], 8.56 upbm affinity estimate (log intensity, higher = more binding, comparable within an allelic series); in the assay with SIX6 [4] it was 8.73 upbm affinity estimate (log intensity, higher = more binding, comparable within an allelic series); with SIX6 [5] it was 8.77 upbm affinity estimate (log intensity, higher = more binding, comparable within an allelic series); with SIX6 [6], 8.57 upbm affinity estimate (log intensity, higher = more binding, comparable within an allelic series). For the same sequence, the binding signal is 8.61 upbm affinity estimate (log intensity, higher = more binding, comparable within an allelic series) with SIX6 [7]; 8.85 upbm affinity estimate (log intensity, higher = more binding, comparable within an allelic series) with SIX6 [8]; 8.56 upbm affinity estimate (log intensity, higher = more binding, comparable within an allelic series) with SIX6 [9]; 8.78 upbm affinity estimate (log intensity, higher = more binding, comparable within an allelic series) with SIX6 [10].

With GCCGCTCC, the binding signal with SIX6 [1] was 9.16 upbm affinity estimate (log intensity, higher = more binding, comparable within an allelic series); with SIX6 [2], 8.94 upbm affinity estimate (log intensity, higher = more binding, comparable within an allelic series); with SIX6 [3], 8.87 upbm affinity estimate (log intensity, higher = more binding, comparable within an allelic series); with SIX6 [4], 9.07 upbm affinity estimate (log intensity, higher = more binding, comparable within an allelic series); in the assay with SIX6 [5], 9.12 upbm affinity estimate (log intensity, higher = more binding, comparable within an allelic series); in the assay with SIX6 [6] it was 8.99 upbm affinity estimate (log intensity, higher = more binding, comparable within an allelic series). The binding signal with SIX6 [7] was 9.14 upbm affinity estimate (log intensity, higher = more binding, comparable within an allelic series); with SIX6 [8], 9.17 upbm affinity estimate (log intensity, higher = more binding, comparable within an allelic series); with SIX6 [9] it was 9.06 upbm affinity estimate (log intensity, higher = more binding, comparable within an allelic series); with SIX6 [10] it was 9.09 upbm affinity estimate (log intensity, higher = more binding, comparable within an allelic series).

Turning to ATTATTAA, in the assay with HESX1 [11], the binding signal was 7.79 upbm affinity estimate (log intensity, higher = more binding, comparable within an allelic series).

Turning to CTAATGAC, the binding signal with NKX2-6 [12] is 11.7 upbm affinity estimate (log intensity, higher = more binding, comparable within an allelic series).

Consider TATTAATA, for which the binding signal with HESX1 [11] is 8.46 upbm affinity estimate (log intensity, higher = more binding, comparable within an allelic series).

Turning to ATTAATCA, in the assay with HESX1 [13], the binding signal is 8.96 upbm affinity estimate (log intensity, higher = more binding, comparable within an allelic series).

In the case of CAGGCACG, the binding signal is 9.31 upbm affinity estimate (log intensity, higher = more binding, comparable within an allelic series) with NKX2-6 [12] and 9.26 upbm affinity estimate (log intensity, higher = more binding, comparable within an allelic series) with NKX2-6 [14].
